The text below walks through data of PubChem BioAssay (Tox21).

Inconclusive results are not listed. Calls of active or inactive are those of the source. Calls come from the whole dose curve; as a rule, active = well fitted inhibition curve with a large enough effect in the repeat runs; inconclusive = weak or mixed curves; inactive = no such curve, though single readings can be large or run the other way.
% is set by controls: 0 for no effect and ±100 for the full control effect; potency is the fitted concentration of half-maximal effect.

The test deals with Aromatase (Homo sapiens) (UniProt P11511). Nature of the test: qHTS assay to identify aromatase inhibitors (AID 743083). Note: nearly all actives have a fitted effect of over 55% in size. The settings on record: MCF-7 aro ERE, testosterone-driven ERE luciferase, 24 h; series mostly up to 70.3 µM; activity, negative = inhibition: at the top concentration. On the technique in general: qHTS replaces the single test concentration by a dilution series.
Chain of Aromatase (Homo sapiens) (P11511 whole entry, looked up): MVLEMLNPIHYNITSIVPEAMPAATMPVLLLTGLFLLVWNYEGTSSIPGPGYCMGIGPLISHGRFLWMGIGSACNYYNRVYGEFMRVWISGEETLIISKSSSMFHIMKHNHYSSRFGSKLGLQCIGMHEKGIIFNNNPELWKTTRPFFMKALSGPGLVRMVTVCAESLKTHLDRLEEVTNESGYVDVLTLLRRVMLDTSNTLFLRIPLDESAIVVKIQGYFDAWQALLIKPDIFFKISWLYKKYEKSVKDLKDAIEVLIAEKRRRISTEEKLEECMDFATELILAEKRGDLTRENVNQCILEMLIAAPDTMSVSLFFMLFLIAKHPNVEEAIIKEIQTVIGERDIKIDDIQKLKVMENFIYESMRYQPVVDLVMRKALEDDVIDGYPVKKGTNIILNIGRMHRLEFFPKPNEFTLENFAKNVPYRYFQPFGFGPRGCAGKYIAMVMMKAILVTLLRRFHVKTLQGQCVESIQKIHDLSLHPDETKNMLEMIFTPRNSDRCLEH
Turning to `CC(C)=CCN1CC[C@]2(C)c3cc(O)ccc3C[C@H]1[C@H]2C`, the “activity, negative = inhibition” value was 22.9% (inactive).
Same read-out and setting: with `CN[C@@]1(c2ccccc2Cl)CCCCC1=O` the figure was 3.55% (inactive); with `CCNC1(c2cccs2)CCCCC1=O` (stereo not drawn), -1.55% [at 32.5 µM] (inactive).
Same read-out and setting: for `CNC(C)CC1CCCCC1` (stereo not drawn) the value was 0.669% (inactive); for `CCC1(c2ccccc2)C(=O)NC(=O)N(C)C1=O` (stereo not drawn), 1.34% (inactive); for `COc1cc([C@@H]2c3cc4c(cc3[C@@H](O)[C@H]3COC(=O)[C@H]23)OCO4)cc(OC)c1O`, -2.84% (inactive).
On the same count and under the same terms, with `CN1CC[C@@]23CCCC[C@@H]2[C@@H]1Cc1ccc(O)cc13` the figure was -1.09% (inactive); with `CNC(C)Cc1ccccc1` (stereo not drawn), 1.08% (inactive).
Regarding `CN[C@@H](C)Cc1ccccc1`, the “activity, negative = inhibition” value was 4.79% (inactive).
Same read-out and setting: for `CCCCNC(C)(C)[P+](=O)O` the value was -6.19% (inactive).
With `O=C1C[C@@H]2OCC=C3CN4CC[C@]56c7ccccc7N1[C@H]5[C@H]2[C@H]3C[C@H]46` (tested in a mixture with another compound), the Potency entry was “inactive”.
Turning to `O=c1ccc2cc(O[C@@H]3O[C@H](CO)[C@@H](O)[C@H](O)[C@H]3O)c(O)cc2o1`, the “activity, negative = inhibition” value was 3.29% [at 32.5 µM] (inactive).
On the same count and under the same terms, with `C/C=C(\CC)C(=O)NC(N)=O` the figure was 0.187% (inactive).
The same measure, in the same setting: for `C[C@]12CCC(=O)C[C@@H]1CC[C@@H]1[C@@H]2CC[C@@]2(C)[C@H]1CC[C@]2(C)O` the value was 49.1% (inactive); for `Cc1nnc2n1-c1ccc(Cl)cc1C(c1ccccc1)=NC2`, 48.8% (inactive).
For `CCCSc1cc(OC)c(CCN)cc1OC`, the Potency is 32.5 µM (active).
For the molecule `O=C(O)CCCO`, the “activity, negative = inhibition” value was 16.5% [at 95 µM] (inactive).
Same read-out and setting: for `Oc1ccc2c3c1O[C@H]1[C@@H](O)C=C[C@H]4[C@H](C2)NCC[C@@]341` the value was -5.44% (inactive).
On the same count and under the same terms, for `O=P1(N(CCCl)CCCl)NC(OO)CCO1` (stereo not drawn) the value was 0.691% (inactive).
Same read-out and setting: with `COC(=O)[C@H]1[C@@H](OC(=O)c2ccccc2)C[C@@H]2CC[C@H]1N2C` the figure was 4.52% (inactive).
For the molecule `O=C1CN=C(c2ccccc2)c2cc(Cl)ccc2N1`, the “activity, negative = inhibition” value was -19.8% (inactive).
Take `C=C[C@H]1CN2CC[C@H]1C[C@H]2[C@H](OC(=O)OCC)c1ccnc2ccc(OC)cc12`: the “activity, negative = inhibition” value was -16.9% (inactive).
Regarding `CCc1cc(OC)c(C[C@@H](C)N)cc1OC`, the “activity, negative = inhibition” value is -12% [at 95 µM] (inactive).
As for `CC(C)[C@H]1C(=O)N2CCC[C@H]2[C@]2(O)O[C@](NC(=O)[C@@H]3C[C@@H]4c5cccc6[nH]cc(c56)C[C@H]4N(C)C3)(C(C)C)C(=O)N12`, the “activity, negative = inhibition” value is -6.26% (inactive).
Still for that read-out and setting: for `C[C@]12CC[C@H]3[C@@H](CCC4=C(Cl)C(=O)CC[C@@]43C)[C@@H]1CC[C@@H]2O` the value was 26.4% (inactive).
For the molecule `Clc1ccc(C(Cn2ccnc2)OCc2csc3c(Cl)cccc23)c(Cl)c1` (stereo not drawn), the Potency was 4.03 µM (active).
Consider `C[C@@H]1[C@@H]2Cc3ccc(O)cc3[C@@]1(C)CCN2CC1CC1`, for which the “activity, negative = inhibition” value is -1.02% (inactive).
As to `CC(C)C[C@H]1C(=O)N2CCC[C@H]2[C@]2(O)O[C@](NC(=O)[C@@H]3C[C@@H]4c5cccc6[nH]cc(c56)C[C@H]4N(C)C3)(C(C)C)C(=O)N12`, the “activity, negative = inhibition” value was -12.4% (inactive).
Take `[H+].[H+].[Hg+2].[O-]B([O-])[O-].[c-]1ccccc1`: the Potency is 7.5 µM (active).
`C=CCC1([C@@H](C)CCC)C(=O)NC(=O)NC1=O`: the “activity, negative = inhibition” value was -7.38% (inactive).
Same read-out and setting: with `c1ccc2c(c1)Sc1ccccc1N2C[C@@H]1CN2CCC1CC2` the figure was 2.31% (inactive); with `C[C@@H](Cc1ccccc1)NCCC(c1ccccc1)c1ccccc1`, -23.1% [at 32.5 µM] (inactive).
For the molecule `CC[C@H]1[C@@H]2C[C@H]3[C@@H]4N(C)c5ccccc5[C@]45C[C@@H](C2[C@H]5O)N3[C@@H]1O` (stereo partly drawn), the “activity, negative = inhibition” value was -8.77% [at 32.5 µM] (inactive).
Still for that read-out and setting: with `CC(N)Cc1ccc2c(c1)OCO2` (stereo not drawn) the figure was -5.63% (inactive).
Still for that read-out and setting: for `CN1c2ccccc2C(NCCCCCCC(=O)O)c2ccc(Cl)cc2S1(=O)=O` (stereo not drawn) the value was -4.25% (inactive); for `CN[C@]1(c2ccccc2Cl)CCCCC1=O`, 1.61% (inactive); for `C[C@]12CC[C@@H]3c4ccc(OC(=O)N(CCCl)CCCl)cc4CC[C@H]3[C@@H]1CC[C@@H]2OP(=O)(O)O`, -4.91% (inactive).
Turning to `CC(=O)[C@@]1(O)CC[C@H]2[C@@H]3CCC4=CC(=O)CC[C@]4(C)C3(F)[C@@H](O)C[C@@]21C` (stereo partly drawn), the “activity, negative = inhibition” value is 65.7% (inactive).
